Test results reported in PubChem BioAssay (Tox21).
Inconclusive results are not listed. Some structures have more than one record in an assay (separate samples or runs), and their calls can disagree. The source made the active and inactive calls. Unless noted, calls come from the whole dose curve.

Legend:
[1] = Nuclear factor erythroid 2-related factor 2/antioxidant responsive element (Nrf2/ARE) small molecule agonists: qHTS cell viability counter screen in human keratinocytes (AID 1919968; active = well fitted curve in the direction sought with a large enough effect in the repeat runs; an effect the other way counts as inactive or inconclusive; note: nearly all actives have a fitted effect of over 55% in size; note: potency is the fitted concentration of half-maximal effect)
Method in brief: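 Stably transfected HaCaT (KeratinoSens), 1,500/well. Test agents in DMSO were applied for 23 h, 37 C/5% CO2. CellTiter-Fluor was incubated 1 h before the fluorescence read.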

[2] = molecular target: KiSS-1 receptor (Homo sapiens) (UniProt Q969F8); experiment: Human kisspeptin (KISS1R) small molecule agonists, calcium flux assay in KISS1R-HEK293 cells (AID 1920064; active = well fitted curve in the direction sought with a large enough effect in the repeat runs; an effect the other way counts as inactive or inconclusive)
Sequence of KiSS-1 receptor (Homo sapiens) (Q969F8 whole entry, looked up): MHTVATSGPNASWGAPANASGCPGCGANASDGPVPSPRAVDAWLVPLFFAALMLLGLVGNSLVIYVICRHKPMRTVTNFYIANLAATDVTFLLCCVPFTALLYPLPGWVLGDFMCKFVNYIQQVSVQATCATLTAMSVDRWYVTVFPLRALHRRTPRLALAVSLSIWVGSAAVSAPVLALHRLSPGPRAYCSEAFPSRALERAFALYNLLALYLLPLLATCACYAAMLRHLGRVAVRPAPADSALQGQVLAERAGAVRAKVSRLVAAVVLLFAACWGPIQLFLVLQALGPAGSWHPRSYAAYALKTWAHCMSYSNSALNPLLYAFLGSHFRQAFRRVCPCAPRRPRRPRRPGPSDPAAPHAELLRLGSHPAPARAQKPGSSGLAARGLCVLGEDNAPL
Method in brief: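 After overnight (18 h) culture at 37 C/5% CO2, human KISS1R-HEK293 cells received calcium dye for 1 h, then test compound; emission at 540 nm (excitation 480 nm) was tracked for 3 min.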

[3] = G protein-coupled receptor (GPCR) small molecule agonists, calcium flux assay: HEK293 wild type cell line counter screen (AID 1920065)
Method in brief: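 Following 18 h incubation at 37 C/5% CO2, plates got calcium dye for 1 h; compounds, ATP or DMSO were then pinned in and fluorescence followed kinetically (480/540 nm).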

[4] = p53 small molecule agonists, cell-based qHTS assay with human liver microsomes (AID 1963577)
Method in brief: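 Compounds act here after metabolic activation: human liver microsomes and NADPH, both at 0.5 mg/mL final, were co-added to p53RE-bla cells. Incubation ran 16 h at 37 C, followed by LiveBLAzer detection.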

[5] = p53 small molecule agonists, cell-based qHTS assay with rat liver microsomes (AID 1963578)
Method in brief: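 Read-out is beta-lactamase reporter fluorescence (LiveBLAzer, 2 h, room temperature, dark) in p53RE-bla cells treated 16 h at 37 C with compound, rat liver microsomes and NADPH, both 0.5 mg/mL final.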

[6] = p53 small molecule agonists, cell-based qHTS assay with human liver microsomes: qHTS cell viability counter screen (AID 1963579); note: nearly all actives have a fitted effect of over 45% in size; note: potency is the fitted concentration of half-maximal effect
Method in brief: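 Cells carrying the p53 response-element beta-lactamase reporter are treated for 16 h at 37 C with test compounds in the presence of human liver microsomes and NADPH (both 0.5 mg/mL final); ATP-based CellTiter-Glo luminescence then reports viability.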

[7] = p53 small molecule agonists, cell-based qHTS assay with rat liver microsomes: qHTS cell viability counter screen (AID 1963580); note: nearly all actives have a fitted effect of over 45% in size
Method in brief: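 Rat liver microsome (0.5 mg/mL final) and NADPH (0.5 mg/mL final) co-incubation with compounds for 16 h at 37 C on HCT-116 p53RE-bla cells; cytotoxicity taken from intracellular ATP luminescence.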

[8] = p53 small molecule agonists, cell-based qHTS assay: qHTS cell viability counter screen (AID 1963581); note: nearly all actives have a fitted effect of over 45% in size
Method in brief: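 qHTS counter screen: 16 h compound exposure at 37 C of p53RE-bla HCT-116 cells (4,000 per well, seeded 5 h prior), cell viability by ATP luminescence.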

[9] = p53 small molecule agonists, cell-based qHTS assay (AID 1963582; active = well fitted activation curve with a large enough effect in the signal ratio in the repeat runs, not every such curve was filed as active; the % refers to the signal ratio)
Method in brief: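 Measured: fluorescence from cleaved LiveBLAzer substrate. System: p53RE-bla cells, 16 h compound treatment at 37 C, 2 h substrate step at room temperature.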

[10] = molecular target: 5-hydroxytryptamine receptor 2A (Homo sapiens) (UniProt P28223); experiment: 5-hydroxytryptamine receptor 2A (HTR2A) small molecule antagonists, cell-based qHTS assay (AID 1963586); note: nearly all actives have a fitted effect of over 45% in size
Sequence of 5-hydroxytryptamine receptor 2A (Homo sapiens) (P28223 whole entry, looked up): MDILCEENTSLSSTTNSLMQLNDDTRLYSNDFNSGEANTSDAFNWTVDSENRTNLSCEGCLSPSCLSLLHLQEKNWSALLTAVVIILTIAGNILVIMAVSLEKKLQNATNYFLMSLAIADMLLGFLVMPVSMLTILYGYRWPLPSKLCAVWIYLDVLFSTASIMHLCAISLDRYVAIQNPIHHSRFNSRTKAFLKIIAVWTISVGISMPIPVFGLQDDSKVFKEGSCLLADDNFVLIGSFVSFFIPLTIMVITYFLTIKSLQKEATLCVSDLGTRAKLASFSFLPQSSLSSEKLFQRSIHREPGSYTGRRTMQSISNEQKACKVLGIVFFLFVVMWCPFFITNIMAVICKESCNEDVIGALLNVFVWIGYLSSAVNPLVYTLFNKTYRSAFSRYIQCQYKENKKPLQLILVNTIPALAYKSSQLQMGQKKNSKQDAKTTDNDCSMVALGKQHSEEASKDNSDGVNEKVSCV
Method in brief: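 CHO cells stably expressing human HTR2A were plated for 18 h at 37 C, then loaded with calcium dye for 1 h. Compounds were preincubated 5 min at room temperature before DOI (4 nM solution) was added. Kinetic fluorescence was read for 3 min.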

[11] = molecular target: 5-hydroxytryptamine receptor 2A (Homo sapiens) (UniProt P28223); experiment: 5-hydroxytryptamine receptor 2A (HTR2A) small molecule agonists, cell-based qHTS assay (AID 1963587); note: nearly all actives have a fitted effect of over 30% in size
Method in brief: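 Kinetic calcium-flux fluorescence (2 min, 1 sec intervals) after compound addition in agonist mode. HTR2A-CHO cells were cultured 18 h, then dye-loaded 1 h at 37 C.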

[12] = molecular target: Muscarinic acetylcholine receptor M1 (Homo sapiens) (UniProt P11229); experiment: Cholinergic receptor muscarinic 1 (CHRM1) small molecule antagonists, cell-based qHTS assay (AID 1963588); note: nearly all actives have a fitted effect of over 40% in size
Sequence of Muscarinic acetylcholine receptor M1 (Homo sapiens) (P11229 whole entry, looked up): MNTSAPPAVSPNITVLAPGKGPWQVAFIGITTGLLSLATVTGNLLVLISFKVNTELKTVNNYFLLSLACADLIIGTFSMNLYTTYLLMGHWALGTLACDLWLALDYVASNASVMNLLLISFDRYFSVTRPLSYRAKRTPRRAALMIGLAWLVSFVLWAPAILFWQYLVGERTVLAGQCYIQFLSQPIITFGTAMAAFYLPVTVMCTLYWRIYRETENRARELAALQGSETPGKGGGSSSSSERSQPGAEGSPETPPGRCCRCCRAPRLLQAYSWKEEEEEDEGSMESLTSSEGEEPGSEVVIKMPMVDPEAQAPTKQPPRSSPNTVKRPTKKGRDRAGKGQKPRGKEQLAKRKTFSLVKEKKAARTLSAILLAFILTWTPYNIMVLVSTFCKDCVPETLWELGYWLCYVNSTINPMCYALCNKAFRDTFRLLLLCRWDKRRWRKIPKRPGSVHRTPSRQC
Method in brief: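 Compounds were tested at 15 concentrations in three independent runs. Dye-loaded CHRM1-CHO cells were exposed 5 min at room temperature before stimulation by acetylcholine added at 50nM. Intracellular calcium was read kinetically on FDSS for 3 min.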

[13] = molecular target: Muscarinic acetylcholine receptor M1 (Homo sapiens) (UniProt P11229); experiment: Cholinergic receptor muscarinic 1 (CHRM1) small molecule agonists, cell-based qHTS assay (AID 1963589); note: nearly all actives have a fitted effect of over 35% in size
Method in brief: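 Kinetic fluorescence (1 s intervals) of calcium-sensitive dye in human M1 CHO cells after compound addition; cells pre-incubated 18 h at 37 C/5% CO2 and dye-loaded 1 h.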

[14] = cAMP Responsive Elements (CRE) small molecule agonists, cell-based qHTS assay (AID 1963590)
Method in brief: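 Test agents in DMSO were incubated 3 h at 37 C/5% CO2 with CRE-bla HEK 293T cells seeded 18 h earlier; LiveBLAzer B/G FRET substrate was added and read after 2 h at room temperature.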

[15] = cAMP Responsive Elements (CRE) small molecule antagonists, cell-based qHTS assay (AID 1963591; active = well fitted inhibition curve with a large enough effect in the signal ratio in the repeat runs, not every such curve was filed as active; the % refers to the signal ratio)
Method in brief: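 Reporter line CRE-bla HEK 293T in dialyzed-FBS DMEM; cells preincubated 18 h, treated 3 h with compound plus NKH477 (0.25 uM final); LiveBLAzer FRET, 2 h RT.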

[16] = molecular target: Beta-2 adrenergic receptor (Homo sapiens) (UniProt P07550); experiment: Adrenergic beta2 receptor (ADRB2) small molecule antagonists, cell-based qHTS assay (AID 1963592); note: series mostly up to about 92 µM; nearly all actives have a fitted effect of over 50% in size
Sequence of Beta-2 adrenergic receptor (Homo sapiens) (P07550 whole entry, looked up): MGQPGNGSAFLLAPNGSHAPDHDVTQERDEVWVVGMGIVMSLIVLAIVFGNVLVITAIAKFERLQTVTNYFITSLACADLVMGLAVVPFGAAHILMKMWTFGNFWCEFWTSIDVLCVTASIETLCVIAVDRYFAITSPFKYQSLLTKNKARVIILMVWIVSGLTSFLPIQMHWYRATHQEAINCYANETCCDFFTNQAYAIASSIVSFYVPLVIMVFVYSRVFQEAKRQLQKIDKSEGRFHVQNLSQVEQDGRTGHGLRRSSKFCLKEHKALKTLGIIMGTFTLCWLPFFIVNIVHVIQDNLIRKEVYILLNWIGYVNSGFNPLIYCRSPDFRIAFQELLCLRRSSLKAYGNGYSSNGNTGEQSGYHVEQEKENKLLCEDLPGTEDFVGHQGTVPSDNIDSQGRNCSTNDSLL
Method in brief: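 Assay format: CHO-ADRB2 cells, 18-20hr seeding at 37C/5% CO2, then compound plus 1nM isoproterenol agonist mix for 0.5hr RT. Homogeneous time-resolved fluorescence cAMP detection after 1hr, expressed as 665/615 nm ratio.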

[17] = molecular target: Beta-2 adrenergic receptor (Homo sapiens) (UniProt P07550); experiment: Adrenergic beta2 receptor (ADRB2) small molecule agonists, cell-based qHTS assay (AID 1963593);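 note: CHO cells stably overexpressing human ADRB2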
Method in brief: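 CHO cells stably over-expressing ADRB2 were plated overnight at 37C, then dosed with compounds plus a stimulation mix containing 100uM IBMX and 25uM Ro-20-1724 for 0.5hr at room temperature. cAMP was measured by HTRF competition, 1hr.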

[18] = molecular target: D(2) dopamine receptor (Homo sapiens) (UniProt P14416); experiment: Dopamine D2 receptor (DRD2) small molecule agonists, cell-based qHTS assay (AID 1963594); note: nearly all actives have a fitted effect of over 35% in size
Sequence of D(2) dopamine receptor (Homo sapiens) (P14416 whole entry, looked up): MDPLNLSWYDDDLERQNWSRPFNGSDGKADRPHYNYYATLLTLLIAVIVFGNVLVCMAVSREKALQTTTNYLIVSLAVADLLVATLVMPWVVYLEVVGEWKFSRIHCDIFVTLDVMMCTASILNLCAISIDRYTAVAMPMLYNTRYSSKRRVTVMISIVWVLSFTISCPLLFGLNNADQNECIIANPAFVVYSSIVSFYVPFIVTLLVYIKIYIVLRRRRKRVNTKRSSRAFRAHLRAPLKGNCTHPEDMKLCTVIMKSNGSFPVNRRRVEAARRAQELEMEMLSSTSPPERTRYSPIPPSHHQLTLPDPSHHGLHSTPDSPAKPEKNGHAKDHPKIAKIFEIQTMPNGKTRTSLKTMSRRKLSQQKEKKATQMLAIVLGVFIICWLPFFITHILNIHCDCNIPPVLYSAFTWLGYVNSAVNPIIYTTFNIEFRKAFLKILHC
Method in brief: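 cAMP accumulation in DRD2-HEK293 cells measured by HTRF after 1 h detection; compounds added 10 min before NKH477 (200nM […]) forskolin-analogue stimulation, 30 min at room temperature, with Ro20-1724 present at 0.1 mM final.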

[19] = molecular target: D(2) dopamine receptor (Homo sapiens) (UniProt P14416); experiment: Dopamine D2 receptor (DRD2) small molecule antagonists, cell-based qHTS assay (AID 1963595; active = well fitted inhibition curve with a large enough effect in the signal ratio in the repeat runs, with a control signal flat; the % refers to the signal ratio)
Method in brief: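 DRD2-HEK293; 0.1 mM Ro20-1724; cpd 10 min RT; NKH477 200 nM + quinpirole 12 nM, 30 min RT; HTRF cAMP (cAMP-d2/anti-cAMP cryptate), 665/620 nm ratio after 1 h.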

[20] = molecular target: Gonadotropin-releasing hormone receptor (Homo sapiens) (UniProt P30968); experiment: Human gonadotropin-releasing hormone receptor (GnRHR) small molecule agonists, calcium flux assay in GnRHR-HEK293 cells (AID 1920063); note: nearly all actives have a fitted effect of over 35% in size
Sequence of Gonadotropin-releasing hormone receptor (Homo sapiens) (P30968 whole entry, looked up): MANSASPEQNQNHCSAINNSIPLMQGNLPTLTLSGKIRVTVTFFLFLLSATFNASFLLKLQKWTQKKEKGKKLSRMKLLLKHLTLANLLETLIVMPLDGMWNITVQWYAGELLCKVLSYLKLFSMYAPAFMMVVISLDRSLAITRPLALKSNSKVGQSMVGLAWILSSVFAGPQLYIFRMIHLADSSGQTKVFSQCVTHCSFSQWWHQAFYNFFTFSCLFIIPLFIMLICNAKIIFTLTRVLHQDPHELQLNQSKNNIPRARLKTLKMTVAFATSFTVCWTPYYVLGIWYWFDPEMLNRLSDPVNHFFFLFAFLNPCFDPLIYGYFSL
Method in brief: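 Stable human GnRHR HEK293 line. 18 h plating, then calcium dye for 1 h at 37 C. Agonist-mode compound addition from DMSO stocks; fluorescence monitored 3 min.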

[21] = Nuclear factor erythroid 2-related factor 2/antioxidant responsive element (Nrf2/ARE) small molecule agonists: luciferase reporter gene qHTS assay in human keratinocytes (AID 1919969); note: nearly all actives have a fitted effect of over 35% in size

Measured: Potency

O=C(/N=N/C(=O)OCc1ccccc1)OCc1ccccc1
inactive: [1] | [2] | [3] | [4] | [5] | [6] | [7] | [8] | [9] | [10] | [11] | [12] | [13] | [14] | [15] | [16] | [17] | [18] | [19]

Cc1cc(C)c(C)c(O)c1
inactive: [1] | [20] | [3] | [4] | [5] | [6] | [7] | [8] | [9] | [11] | [12] | [13] | [14] | [15] | [16] | [18] | [19]

CC(C)(C)NC(=O)[C@@H]1CN(Cc2cccnc2)CCN1C[C@@H](O)C[C@@H](Cc1ccccc1)C(=O)N[C@H]1c2ccccc2C[C@H]1O
inactive: [1] | [20] | [2] | [8] | [9] | [14] | [16] | [17] | [18] | [19]

NC(=O)NNc1ccccc1
inactive: [1] | [20] | [3] | [5] | [6] | [7] | [8] | [9] | [10] | [11] | [12] | [13] | [14] | [15] | [16] | [17] | [18] | [19]

O=CC1CC=CCC1 (configuration not stated)
inactive: [1] | [20] | [3] | [4] | [5] | [6] | [7] | [8] | [9] | [10] | [11] | [12] | [13] | [14] | [15] | [16] | [18] | [19]

COC(=O)/C=C/c1ccccc1
inactive: [1] | [20] | [3] | [6] | [8] | [10] | [11] | [12] | [13] | [14] | [15] | [16] | [17] | [18] | [19]

CCN(CC)CCNC(=O)c1ccc(N)cc1
inactive: [1] | [2] | [3] | [7] | [8] | [14] | [15] | [16] | [17] | [18] | [19]

Cc1ccc(/C(=C\CN2CCCC2)c2ccccn2)cc1
inactive: [1] | [20] | [3] | [9] | [10] | [11] | [13] | [14] | [15] | [16] | [17] | [18] | [19]

CC(=O)C1(C)CC2=C(CCCC2(C)C)CC1C (configuration not stated)
inactive: [1] | [2] | [3] | [4] | [6] | [7] | [8] | [9] | [10] | [11] | [12] | [13] | [14] | [15] | [16] | [17] | [18] | [19]

Cc1ccc(C(=O)c2cc(O)c(O)c([N+](=O)[O-])c2)cc1
45.8 µM (active) and inactive: [6]
active: [1] 30.6 µM
inactive: [20] | [3] | [4] | [5] | [7] | [8] | [9] | [10] | [11] | [12] | [16] | [17] | [18] | [19]

CC(=O)SC[C@@H](C)C(=O)N1CCC[C@H]1C(=O)N[C@@H](Cc1ccccc1)C(=O)O
inactive: [1] | [20] | [3] | [4] | [5] | [7] | [8] | [9] | [10] | [11] | [12] | [13] | [14] | [15] | [16] | [18] | [19]

CCCCCCS
inactive: [1] | [2] | [3] | [4] | [5] | [6] | [7] | [8] | [9] | [10] | [11] | [13] | [14] | [15] | [16] | [17] | [18] | [19]

c1c[nH]cn1
inactive: [21] | [20] | [2] | [3] | [4] | [5] | [6] | [7] | [8] | [9] | [10] | [11] | [12] | [13] | [14] | [16] | [18] | [19]

Cc1ccccc1OCC1CO1 (configuration not stated)
inactive: [21] | [20] | [2] | [3] | [4] | [5] | [6] | [8] | [9] | [10] | [11] | [12] | [13] | [14] | [15] | [16] | [17] | [18] | [19]
